KB-3-1 tox – qHTS assay for MDR1-selective chemotherapeutics: Primary screen using the parental adenocarcinoma cell KB-3-1; KB-3-1 viability, CellTiter-Glo ATP luminescence, 72 h; Potency, µM (titrated, usually from 46.1 µM), actives largely listed as cytotoxic; hit rate 1.4% among 400,000; further: on the % scale 0 is the no-effect control and ±100 the full control effect; nearly all actives have a fitted effect of over 60% in size
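Screening of KB-3-1 cells (DMEM, 10% FBS, phenol-red free) ran from lowest to highest compound concentration; after 72 h at 37 °C viability was read luminescently and curves fitted.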
TGFb SMAD3 inh – qHTS for Inhibitors of TGF-b | hit rate 1.2% among 410,000 | Potency, µM (titrated, usually from 46.1 µM), for the others: top-dose activity, negative = inhibition, hits mostly inhibitors | HepG2 CAGA-GFP TGF-b/SMAD3 reporter, GFP fluorescence, 18 h; TGF-beta stimulated, 500 pg/mL final; further: on the % scale 0 is the no-effect control and ±100 the full control effect; nearly all actives have a fitted effect of over 65% in size
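Cell-based qHTS in HEPG2 carrying a CAGA-GFP Smad reporter; compounds added before 500 pg/mL final TGF-beta, 18 h incubation at 37 degrees C, GFP fluorescence quantified per cell by imaging cytometry.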
KB-V1 cytotox – qHTS assay for MDR1-selective chemotherapeutics: Primary screen using the drug-selected MDR subline cells KB-V1. KB-V1 MDR cells viability, CellTiter-Glo, 72 h. Potency, µM (doses to about 46.1 µM), usual class: cytotoxic. hit rate 3.4% among 400,000; further: on the % scale 0 is the no-effect control and ±100 the full control effect; nearly all actives have a fitted effect of over 60% in size
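KB-V1 MDR subline cells in DMEM (phenol-red free, 10% FBS) exposed to compounds in qHTS concentration series for 72 h at 37 degrees C. Viability read by CellTiter-Glo luminescence; concentration-effect curves fitted after normalization and correction.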
HepG2 tox – qHTS for Inhibitors of TGF-b: Cytotox Counterscreen; HepG2 CAGA-GFP viability, ATP luminescence, 18 h; Potency, µM (top dose mostly 46.1 µM), inactives show at the highest dose activity change, negative = cytotoxicity, usual class: cytotoxic; hit rate 0.76% among 410,000
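CellTiter-Glo luminescence gave cytotoxicity after 18 hours at 37 degrees C. The cells were HepG2 CAGA-GFP in 1% FBS DMEM, stimulated with 500 pg/mL TGF-beta after compound addition. %Activity was normalised to no-cell wells (complete cell-killing) and DMSO (no toxicity), and curves were fitted and classified.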
HT1080NT lethal – qHTS for induction of synthetic lethality in tumor cells producing 2HG: qHTS for the HT-1080-NT fibrosarcoma cell line | HT-1080-NT fibrosarcoma viability, CellTiter-Glo ATP luminescence, 48 h | Potency, µM (titrated, usually from 46.1 µM), for the others: top-dose activity, negative = less viability, most hits filed as cytotoxic | hit rate 1.6% among 360,000;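 further: NT is the 2HG producing partner of a matched IDH1 knockdown line; 0% = DMSO-treated cells and -100% = media-only wells without cells; nearly all actives have a fitted effect of over 55% in size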
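Viability of the 2HG-overproducing fibrosarcoma line after 48 hours of compound exposure at 37 degrees C was determined by luminescence with CellTiter-Glo, and concentration-effect curves were then fitted and categorized.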
HT1080 IDH1KD tx – qHTS for induction of synthetic lethality in tumor cells producing 2HG: qHTS for the HT-1080-IDH1KD cell line. AID 686971, 2013. Potency, µM (titrated, usually from 46.1 µM), for the others: top-dose activity, negative = toxicity, hits mostly cytotoxic. HT-1080 IDH1 knockdown viability, ATP luminescence, 48 h. hit rate 2% among 360,000;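 further: 0% = DMSO wells and -100% = cell-free medium wells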
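Using the IDH1-knockdown HT-1080 line run in the same batch and compound series as the NT line, viability after 48 h at 37 °C was determined by CellTiter-Glo luminescence and expressed as % activity.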
* = called active by the depositor; i = inactive; ? = inconclusive; . = no result shown. Compounds with a hit are over-represented: about 6.6% of the library has one in this group of screens. The call rests on the fitted dose curve; in most records, active means well fitted curve in the direction sought with a large enough effect; inconclusive means small, poorly fitted or top-dose-only effect, or another doubt; inactive means no such curve, though single readings can be large; an effect the other way counts as inactive or inconclusive. Potency means the concentration at half of the fitted maximal effect.

SMILES | KB-3-1 tox | TGFb SMAD3 inh | KB-V1 cytotox | HepG2 tox | HT1080NT lethal | HT1080 IDH1KD tx
O=C(OCC(=O)N1CCc2ccccc21)c1c2c(nc3ccccc13)CCCC2 | ? | 0% | 9.2µM* | -27% | -15% | ?
Cc1ccc2cc(CN(C(=O)c3cccs3)c3ccccc3)c(=O)[nH]c2c1 | i | -1% | i | 0% | 3% | 14%
COc1ccc(CNc2nc(-c3ccccc3)nn2S(=O)(=O)c2ccccc2)cc1 | i | -6% | i | -2% | . | .
CC(=O)c1cc2c(cc1NS(=O)(=O)c1ccccc1)OCO2 | i | 0% | i | -27% | ? | 2%
O=c1c2cc(NC(=S)NC3CCN(Cc4ccccc4)CC3)ccc2nc2n1CCCCC2 | i | ? | i | -27% | ? | 18µM*
Cc1ccccc1C(=O)N1CCN(c2ccccn2)CC1 | i | 2% | i | -5% | 18% | 19%
COc1ccc(N2CCN(C(=O)c3c(-c4ccccc4)noc3C)CC2)cc1 | i | -3% | i | 1% | 0% | -3%
CN(C)c1ccc(-c2nc3ccccn3c2/N=C/c2ccc(Br)cc2)cc1 | 15µM* | -2% | 9.2µM* | -55% | -25% | -29%
Cc1cccc(C(=O)OCC(=O)N2CC(=O)Nc3ccccc32)c1C | i | 13% | i | -40% | -7% | -2%
COCCCNC(=O)c1cccc(C(=O)NCCCOC)c1 | i | 1% | i | -16% | 4% | 0%
CCC(=O)Nc1ccc(S(=O)(=O)Nc2cccc(C)c2)cc1OC | ? | -4% | 18µM* | -10% | ? | ?
CCn1c(NC(=O)c2ccc(C)cc2)c2ccccc2nc1=O | i | -9% | 12µM* | -32% | 2% | 21%
O=C(COCc1cc(-c2ccc3c(c2)OCO3)on1)NCc1ccc(F)cc1 | i | 24% | i | 8% | . | .
CCCCN(c1ccccc1)S(=O)(=O)c1cccc(C(=O)Nc2c(C)n(C)n(-c3ccccc3)c2=O)c1 | 26µM* | ? | 2.6µM* | -25% | -10% | ?
Oc1ccccc1CNc1ccc(OC(F)(F)F)cc1 | i | ? | i | -45% | 18µM* | ?
Cc1cn2c(=O)c(S(=O)(=O)NCCc3ccccc3)c(C)nc2s1 | i | 41% | i | -2% | . | .
O=C(Nc1cccc(S(=O)(=O)Nc2ccc(SC(F)F)cc2)c1)C1CCC1 | i | -8% | i | -18% | 15µM* | -16%
CCOc1cc(CN2CCN(c3ccc(C(C)=O)cc3)CC2)ccc1OC | i | ? | 23µM* | 0% | -20% | -8%
CN1\C(=C/C=C/C=C/C=[N+](C)C)C(C)(C)c2ccccc21 | ? | ? | 8.2µM* | -34% | ? | ?
C=CCN1CC(=O)N2C(c3ccccc3)c3[nH]c4ccccc4c3C[C@H]2C1=O (stereo partly drawn) | 6.5µM* | -16% | i | -5% | -18% | -18%
CC(=NNC(=S)N1CCN(c2ccccn2)CC1)c1nccs1 | ? | ? | ? | 1% | -19% | ?
N=c1cc(C2(O)CCCCC2)n2c(nc3ccccc32)s1 | ? | -11% | 16µM* | -2% | 4% | 25%
O=C(NC1(C(F)(F)F)N=C(c2ccccc2)NC1=O)c1ccc(Cl)cc1Cl (stereo not drawn) | i | 11% | 18µM* | 0% | 2% | -11%
FC(F)(F)c1ccc(C2[C@H]3CN(Cc4cccnc4)[C@H](c4ccccc4)C34CC2(c2cccnc2)C4)cc1 (stereo partly drawn) | ? | 8.9µM* | ? | -105% | ? | ?
CC(=O)Nc1ccc(NC(=O)C2CCN(S(=O)(=O)c3ccc4c(c3)CCCC(=O)N4)CC2)cc1 | i | -2% | i | -1% | . | .
SMILES | KB-3-1 tox | TGFb SMAD3 inh | KB-V1 cytotox | HepG2 tox | HT1080NT lethal | HT1080 IDH1KD tx
CCCCCCNC(=O)CC(c1ccccc1)c1cc(Br)ccc1O (stereo not drawn) | ? | 13µM* | ? | 13µM* | ? | ?
CC1CCCCN1C(=O)CSc1n[nH]c(-c2ccccc2)n1 (stereo not drawn) | i | ? | i | -6% | . | .
COc1ccc(NC(=S)N(CCN(C)C)C(C)c2ccco2)cc1Cl (stereo not drawn) | i | -5% | 23µM* | 3% | -4% | 12%
Cc1cc(=O)[nH]c(SCC2COC3(CCCCC3)O2)n1 (stereo not drawn) | i | -5% | ? | -5% | 0% | -3%
COC(=O)c1[nH]c2c(c1C)C(=O)CC(c1ccc(OC)cc1)C2 (stereo not drawn) | i | 0% | i | -17% | -1% | -8%
C=CCN(CC=C)C(=O)C(=O)c1cc(C)n(-c2ccc([N+](=O)[O-])cc2)c1C | i | ? | 7.3µM* | 3% | -4% | -3%
CCOC(=O)Cn1c(=O)n(C2CCCCC2)c2nc(-c3cccc(F)c3)nc(C(N)=O)c21 | i | -5% | i | -1% | . | .
Cn1cc(C(=O)NCc2ccccc2)c(=O)c2cc(S(=O)(=O)N3CCOCC3)ccc21 | i | 35% | i | 3% | . | .
O=C(NCC(c1ccco1)N1CCN(c2ccccc2F)CC1)C(=O)NC1CC1 (stereo not drawn) | i | 0% | ? | 0% | -5% | 1%
O=C(c1ccc(Cl)c(S(=O)(=O)N2CCOCC2)c1)N1CCc2ccccc2C1 | 21µM* | -25% | 3.7µM* | -16% | 0% | -13%
O=C1C2CC=CCC2C(=O)N1c1ccc(Cc2ccncc2)cc1 (stereo not drawn) | ? | -27% | 16µM* | 3% | -26% | -2%
O=C(NC(=S)Nc1cccc(S(=O)(=O)NC2=NCCC2)c1)c1cc(-c2ccco2)nc2ccccc12 | 6.5µM* | -14% | i | 2% | 9.2µM* | 1.6µM*
COc1ccccc1NC(=O)CSc1nnc(-c2ccccn2)n1Cc1ccco1 | i | -1% | ? | -20% | 2% | -3%
Cc1nn2c(-c3ccccc3)nnc2c2ccccc12 | ? | ? | 5.8µM* | -30% | -7% | -16%
CN1C2=NCCN2C(=O)c2cc(Cl)ccc21 | i | ? | i | -51% | -3% | 0%
COc1ccc(Cl)cc1NC(=O)CN1C(=O)COc2ccc(S(=O)(=O)NC3CCCC3)cc21 | i | ? | i | -21% | . | .

Screens from PubChem BioAssay.
